Assay [1] can be described thus: TAMU_PeakParms_SingleDonor1434_Asystole: Texas A&M University (TAMU) 1.5-hr Human Induced Pluripotent Stem Cell (iPSC)-derived Cardiomyocytes Calcium (Ca+2) Flux Assay for Cardiotoxicity: Asystole (quiescence of beating) (AID 2284328; active = hit-call score of the fitted dose curve at least 0.9, where 1 is the maximum). In a few lines:
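Average Ca2+-flux peak frequency (beats/s) was recorded in single-donor iPSC-derived cardiomyocytes after 90 min exposure (0.2–100 uM final, 0.5% DMSO). Asystole POD set as EC95 against DMSO, no preprocessing.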

Assay [2] is described as follows: CCTE_Mundy_HCI_iCellGluta_NOG_NeuriteLength: CCTE's Neurite Outgrowth Assay in iCellGluta cells for Neurite Length, Mundy Lab (AID 2284318; active = hit-call score of the fitted dose curve at least 0.9, where 1 is the maximum). The method, boiled down: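 Automated high-content imaging of betaIII-tubulin (Alexa Fluor-488) and Hoechst-stained cells gave neurite length, normalized to the DMSO baseline.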
Assay [3] is described as follows: CCTE_Deisenroth_5AR_NBTE_acceptor: CCTE's 5alpha-reductase NanoBRET Target Engagement Assay - Autofluorescence Screen, Deisenroth Lab (AID 2284321).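 Also: compound fluorescence in the acceptor channel under 460 nm excitation flags autofluorescence artifacts.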 The conditions noted are these: actives raise or lower the signal. In a few lines:
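Autofluorescence counter-screen: chemicals at an assumed nominal 100 uM in DMSO were scanned in three independent runs with 460 nm excitation. Gain or loss of acceptor signal was fitted bidirectionally against DMSO.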
For orientation: In BRET a luciferase serves as donor, and the signal depends on an acceptor being close.

For a further assay, the system named is SRD5A2 (gene 6716). Briefly: CCTE_Deisenroth_5AR_NBTE_ratio: CCTE's 5alpha-reductase NanoBRET Target Engagement Assay - Ratio, Deisenroth Lab (AID 2284322). The conditions noted are these: actives raise or lower the signal. The method, boiled down:
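HEK293T transiently expressing SRD5A2-NanoLuc; cells exposed to chemical (8-point, 10 nM - 29.9 uM) for 5 h total, testosterone tracer added for final 2 h. NanoBRET acceptor/donor ratio (650/460 nm), bidirectional fit vs DMSO.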

The nature of assay [4]: IUF_NPC2-5_cytotoxicity_72hr: Cytotoxicity Assessment at 72 hours in the Leibniz Research Institute for Environmental Medicine (IUF) Neural Progenitor Cell Migration and Differentiation Assay for Cytotoxicity (NPC2-5) (AID 2284306; active = hit-call score of the fitted dose curve at least 0.9, where 1 is the maximum;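 also: LDH release into supernatant measured by resorufin fluorescence marking membrane damage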). The method, boiled down:
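Membrane integrity loss was scored from fluorescence (RFU) of resorufin generated by LDH in culture supernatant, 72 h after dosing. Differentiating human progenitor spheres received seven serial compound concentrations alongside a solvent control.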

Assay [5] is described as follows: IUF_NPC2-5_cytotoxicity_120hr: Cytotoxicity Assessment at 120 hours in the Leibniz Research Institute for Environmental Medicine (IUF) Neural Progenitor Cell Migration and Differentiation Assay (NPC2-5) (AID 2284307; active = hit-call score of the fitted dose curve at least 0.9, where 1 is the maximum;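 also: LDH released into supernatant as membrane damage marker via resorufin fluorescence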). In a few lines: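 Human fetal (GW 16-19) neural progenitor spheres (0.3 mm) plated on poly-D-lysine/laminin in N2 differentiation medium, exposed 120 h with half-medium renewal at day 3; 7 concentrations plus solvent control, DMSO ≤0.1%. LDH release in supernatant read by resorufin fluorescence.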

A short description of assay [6]: IUF_NPC2-5_cell_number_120hr: Cell Number Assessment at 120 hours in the Leibniz Research Institute for Environmental Medicine (IUF) Neural Progenitor Cell Migration and Differentiation Assay (NPC2-5) (AID 2284308).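 Also: count of Hoechst-stained nuclei in migration zone around plated human neural progenitor spheres.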 In a few lines: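 Human fetal neural progenitor spheres (0.3 mm) plated on poly-D-lysine/laminin in N2 differentiation medium, exposed five days across 7 concentrations with half-medium refresh at day 3. Hoechst-positive nuclei counted in migration area at 120 h, relative to DMSO.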

Assay [7] is described as follows: IUF_NPC2-5_viability_120hr: Viability Assessment at 120 hours in the Leibniz Research Institute for Environmental Medicine (IUF) Neural Progenitor Cell Migration and Differentiation Assay (NPC2-5) (AID 2284312). In a few lines: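 Alamar blue resorufin fluorescence read after 5 days of differentiation, with compound present from day 0 and replenished at day 3. Primary hNPC spheres on laminin-coated plates, 37C; seven concentrations plus solvent control, fitted against DMSO.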

The subject of a further assay is IYD (gene 389434). Briefly: CCTE_GLTED_hIYD: CCTE's human Iodotyrosine Deiodinase (xIYD) Inhibition Assay, Great Lakes Toxicology and Ecology Division (GLTED) Lab (AID 2284317; active = hit-call score of the fitted dose curve at least 0.9, where 1 is the maximum;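 also: cell-free human IYD enzyme made in baculovirus insect cells; iodide freed from monoiodotyrosine measured by cerium arsenite color change at 420 nm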). In a few lines: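 hIYD: baculovirus-expressed human IYD deiodinated monoiodotyrosine for 3 h with test chemical; free iodide was measured by Sandell-Kolthoff absorbance at 420 nm and normalized to MNT and DMSO/NaOH controls.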

Assay [8] is described as follows: IUF_NPC1_cytotoxicity_72hr: Cytotoxicity Assessment at 72 hours in the Leibniz Research Institute for Environmental Medicine (IUF) Neural Progenitor Cell Proliferation Assay (NPC1) (AID 2284332; active = hit-call score of the fitted dose curve at least 0.9, where 1 is the maximum;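 also: rising LDH signal means more cytotoxicity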). In a few lines:
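Human fetal neural progenitor spheres (0.3 mm) in EGF/FGF proliferation medium, 37C, exposed 72 h without renewal. LDH release in supernatant read by resorufin fluorescence; gain of signal scored relative to dynamic range.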

The test system of a further assay is TTR (gene 7276). Briefly: CCTE_GLTED_hTTR_0.5uM: CCTE's human Transthyretin (hTTR) Inhibition Assay, with 0.5uM TTR, Great Lakes Toxicology and Ecology Division (GLTED) Lab (AID 2284320). In a few lines: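 Cell-free displacement assay in which human TTR at 0.5 uM was incubated with test chemical for 2 h. Displacement of the ANSA probe was read by fluorescence at 380 nm excitation/475 nm emission. Loss of signal was fitted in the positive direction versus DMSO.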

Inconclusive results are not listed. The source made the active and inactive calls. The calls were made as follows, unless noted: active = hit-call score of the fitted dose curve at least 0.9, where 1 is the maximum; inactive = score below 0.9.

Regarding `Oc1cccc2cccnc12`, the outcome in assay [1] was inactive.

For the compound `C=C(C)C(=O)[O][Sn]([CH2]CCC)([CH2]CCC)[CH2]CCC`, the AC50 is 0.241 µM (active) in [2], 5.27 µM (active) in assay [3] and 4.42 µM (active) in the assay on SRD5A2 (gene 6716).

On to `CCC1(c2ccc(N)cc2)CCC(=O)NC1=O` (centres undefined), for which the outcome (in assay [3]; in the assay on SRD5A2 (gene 6716)) was inactive.

On to `COP(=O)(OC)O/C(=C\Cl)c1cc(Cl)c(Cl)cc1Cl`, for which the outcome (in assay [4]; in the assay with IYD (gene 389434)) was inactive. Besides, the concentration at half-maximal activity (AC50) in [5] is 5.39 µM (active); in [6] it was 0.356 µM (active); in assay [7], 1.06 µM (active); in [2], 51.5 µM (active); in [8], 75.5 µM (active).

Regarding `CCCCCCCCc1ccc(O)cc1`, in the assay on IYD (gene 389434), the half-maximal activity concentration (AC50) was 35.7 µM (active).

Turning to `O=C(OC1CCCCC1)c1ccccc1C(=O)OC1CCCCC1`, the compound was called inactive (in [3]; with SRD5A2 (gene 6716)).

In the case of `C[C@H]1CCCC(=O)CCC/C=C/c2cc(O)cc(O)c2C(=O)O1`, the call (in assay [3]; in the assay with SRD5A2 (gene 6716)) was inactive.

On to `O=C1C(Cl)=C(Cl)C(=O)c2ccccc21`, for which the AC50 with IYD (gene 389434) is 55 µM (active). Moreover, the outcome (in assay [3]; with SRD5A2 (gene 6716)) was inactive.

Regarding `ClC(Cl)=C(Cl)C(Cl)=C(Cl)Cl`, in assay [1], the outcome was inactive.

Consider `O=C(O)C(F)(F)C(F)(F)C(F)(F)C(F)(F)C(F)(F)C(F)(F)F`, for which the outcome in [2] was inactive. For the same compound, the AC50 in the assay on TTR (gene 7276) was 0.395 µM (active).

`C[C@@H]1C[C@@H]([C@H](O)CC2CC(=O)NC(=O)C2)C(=O)[C@@H](C)C1`: the compound was classed as inactive in assay [3]. For the same compound, the AC50 with SRD5A2 (gene 6716) is 0.0871 µM (active).

In the case of `N#CN=C(N)N`, the compound was classed as inactive (in [3]; in the assay on SRD5A2 (gene 6716)).

On to `CCN1CCC2(CC1)COc1cc3c(cc12)N(C(=O)c1ccc(-c2ccc(-c4nnc(C)o4)cc2C)cc1)CC3`, for which the AC50 in assay [3] was 2.17 µM (active); in the assay with SRD5A2 (gene 6716), 5.8 µM (active).

`O=[N+]([O-])c1ccc(O)c([N+](=O)[O-])c1`: the call in assay [3] was inactive. The AC50 in the assay with SRD5A2 (gene 6716) was 64.9 µM (active).

Consider `O=C(Nc1ccc2[nH]ccc2c1)c1cc2cc(F)ccc2n1Cc1cccc(F)c1`, for which the outcome in assay [3] was inactive. The AC50 in the assay with SRD5A2 (gene 6716) is 3.93 µM (active).

With `C=CC(=O)OCCCCCC(C)C`, in the assay on IYD (gene 389434), the call was inactive.

Regarding `CCC[CH2][Sn]([CH2]CCC)([CH2]CCC)[O]C(=O)c1ccccc1`, the compound was classed as inactive in the assay with IYD (gene 389434). The AC50 is 6.56 µM (active) in assay [3] and 10 µM (active) with SRD5A2 (gene 6716).

With `CC(C)(c1ccccc1)c1ccc(O)c(C(C)(C)c2ccccc2)c1`, the AC50 with IYD (gene 389434) is 29.2 µM (active).

For orientation: AC50 means the concentration giving half of the maximal activity seen.

Values taken from PubChem BioAssay (EPA / NIEHS).
